Measured values taken from PubChem BioAssay (NCATS).
Results filed as inconclusive are left out. Where a call stands in place of a potency, no number is given. The source made the active and inactive calls. Calls follow the shape of the full dose curve.

What was measured:
[1] = Cytotoxicity counterscreen for inhibitors of SARS-CoV-2 cell entry (AID 1645845); details: cell viability (SARS-CoV-2 entry assay cells); series mostly up to 57.1 µM; also: nearly all actives have a fitted effect of over 50% in size; also: potency is read from the fitted curve at half-maximal effect
Outline: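 Counterscreen run in the same HEK293-ACE2 line as the pseudotyped-particle entry assay, without particles. Viability after 48 h at 37 C was read as ATP luminescence, scaled between cell-containing and cell-free wells.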

[2] = Primary qHTS to identify inhibitors of SARS-CoV-2 cell entry (AID 1645846); details: SARS-CoV-2 pseudovirus cell entry assay, luminescence; activity change, negative = inhibition: at 57.1 µM (top of the series) unless noted; series mostly up to 57.1 µM; also: nearly all actives have a fitted effect of over 45% in size
Outline: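 Using luciferase-reporting pseudoviruses carrying Wuhan-Hu-1 spike, the screen tracks entry into stably ACE2-expressing cells over 48 hr. Activity is expressed relative to spike particles versus particles lacking any fusion protein.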

Row | SMILES | Potency [1] | activity change, negative = inhibition [2] [%] | Potency [2]
1 | NC(=O)OCC(COC(N)=O)c1ccccc1 | inactive | – | –
2 | CC1(CN2CCC(n3c(=O)[nH]c4ccccc43)CC2)OCc2ccccc2-n2cccc21 (stereo not drawn) | inactive | -26.7 | –
3 | CCCCN1C[C@H](O)[C@@H](O)[C@H](O)[C@H]1CO | inactive | -1.04 | –
4 | CC#C[C@]1(O)CC[C@H]2[C@@H]3CCC4=CC(=O)CCC4=C3[C@@H](c3ccc(N(C)C)cc3)C[C@@]21C | inactive | – | –
5 | CC(=O)N(O)CCCCCNC(=O)CCC(=O)N(O)CCCCCNC(=O)CCC(=O)N(O)CCCCCN | 25.1 µM (active) | – | –
6 | CN(C)c1ccc(O)c2c1C[C@H]1C[C@H]3[C@H](N(C)C)C(=O)C(C(N)=O)=C(O)[C@@]3(O)C(=O)C1=C2O | inactive | -8.61 | –
7 | O=C1NC(c2ccccc2)(c2ccccc2)C(=O)N1COP(=O)(O)O | inactive | -4.89 | –
8 | CN(C)[C@@H]1C(=O)C(C(N)=O)=C(O)[C@@]2(O)C(=O)C3=C(O)c4c(O)ccc(Cl)c4[C@@H](O)[C@H]3C[C@@H]12 | inactive | – | inactive
9 | COC(=O)[C@H]1[C@H]2C[C@@H]3c4[nH]c5cc(OC)ccc5c4CCN3C[C@H]2C[C@@H](OC(=O)c2cc(OC)c(OC)c(OC)c2)[C@@H]1OC | inactive | -18.9 | –
10 | CC(COc1ccccc1)N(CCCl)Cc1ccccc1 (stereo not drawn) | inactive | -7.59 | –
11 | O=C1NC(=O)C(c2ccccc2)(c2ccccc2)N1 | inactive | – | inactive
12 | CCCN1C[C@H](CSC)C[C@@H]2c3cccc4[nH]cc(c34)C[C@H]21 | inactive | -12.6 | –
13 | CCC[C@H](N[C@@H](C)C(=O)N1[C@H](C(=O)O)C[C@@H]2CCCC[C@@H]21)C(=O)OCC | inactive | – | inactive
